# Laboratory results taken from the supplement of paper PMC8728848.
# The sample as a whole holds a higher share of the strongest signals than the screen did.
# B1: Awp1 (Candida glabrata) (protein)
# chain: MSLITIFAFLIKATLVLSLDILTPTTLTGDQTFNEDVSVVSSLTLNDGSQYLFNNLLQIAPSSASVTANALAAVSVFTFSLPPSSSLSNSGTLIISNSNTGPSTEQHIVITPNVMANTGTITLSLAHTNTDSSSTLIIDPVTFYNTGTINYESIGSETNDPSLTGNILSIGSSGRTLQNLGTINLNAANSYYLLGTITENSGSINVQKGFLYVNALDFIGNTINLSTTTALAFISPVSQVVRVRGVFFGNIIASVGSSGTFSYNTQTGILTVTTNGVYSYDIGCGYNPALMSGQQETLSFQGNPYDTFLVLVNQPIPSDLTCAAVSSSITPSSSVEPSSSVVPSSSVEPSSSVEPSSSVEPSSSVEPSSSVEPSSSVEPSSSVEPSSSVEPSSSVEPSSSVEPSSSVEPSSSVEPSSSVEPSSSVEPSSSVEPSSSVEPSSSVEPSSSVEPSSSVEPSSLIVPSSSVEPSSSVLPSSSVVPSSSVEPSTPPIPSSSVEPSSSVVPSSPAVPSSSVEPSTPPIPSSSVVSASVFDTSSTLPSSPSVPPSSVSPSTISTPSSSAAPSSFCPTCVSSGTPPAPSSSAIVPTSSAGGGNGGDNREPGAAGQPGAAGQPGAAGQPGAAGQPGAAGQPGAAGQPGAAGQPGAAGQPGAAGQPGAAGQPGAGFGVGSEQPTPGAGAGSGSADGNQSGTGSGTGNGQQGSGQAGSGQAGSGQEGSGQAGSGQAGSGQAGSGQAGSGQAGLDNTASGQSEGGQASAMDGDQSGRDGQSNSGSLLQPNAQQGTGSGTGSDIGADQASGESPGQIGDAQPGSGTDQSSGRHSLAAEARTSQSHSLAADARTRSTTRQTSVIAPDTAPGTASGTAPGTAPGTAVVTTFHGCGTVNHKGMINILLALALLVLL
# Experiments:
# Test in all cases: glycan array binding signal (z-score within array); higher = stronger binding
# Conditions in all cases: glycan notation: IUPAC condensed, linker removed
# [1] = target: Gal(b1-4)GlcNAc(b1-3)[Gal(b1-4)GlcNAc(b1-6)]Gal(b1-4)GlcNAc
# Procedure, shortened: (§1)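 From the Consortium for Functional Glycomics database, 3228 arrays were curated, keeping only those whose protein sequence was available. Binding is given as a within-array Z-score averaged across arrays sharing a protein sequence and across linkers. Negative Z-scores can be read as non-binding.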
# [2] = target: Gal(b1-4)GlcNAc(b1-6)Gal(b1-4)GlcNAc
# Procedure, shortened: as §1
# [3] = target: GalNAc(b1-4)GlcNAc(b1-3)GalNAc(b1-4)GlcNAc
# Procedure, shortened: as §1
# GalNAc(b1-6)GalNAc = target: GalNAc(b1-6)GalNAc
# Procedure, shortened: as §1
# GalNAc4S6S(b1-4)GlcNAc = target: GalNAc4S6S(b1-4)GlcNAc
# Procedure, shortened: as §1
# [4] = target: GlcA3S(b1-3)Gal(b1-4)GlcNAc(b1-2)Man
# Procedure, shortened: as §1
# [5] = target: GlcNAc(b1-2)[GlcNAc(b1-4)]Man(a1-3)[GlcNAc(b1-4)][GlcNAc(b1-2)Man(a1-6)]Man(b1-4)GlcNAc(b1-4)GlcNAc
# Procedure, shortened: as §1
# [6] = target: GlcNAc(b1-2)[GlcNAc(b1-6)]Man(a1-6)[GlcNAc(b1-2)Man(a1-3)]Man(b1-4)GlcNAc(b1-4)[Fuc(a1-6)]GlcNAc
# Procedure, shortened: as §1
# [7] = target: GlcNAc(b1-2)[GlcNAc(b1-6)]Man(a1-6)[GlcNAc(b1-4)][GlcNAc(b1-2)Man(a1-3)]Man(b1-4)GlcNAc(b1-4)GlcNAc
# Procedure, shortened: as §1
# [8] = target: GlcNAc(b1-3)Gal(b1-3)GalNAc
# Procedure, shortened: as §1
# [9] = target: GlcNAc(b1-3)Gal(b1-4)GlcNAc(b1-3)Gal(b1-4)GlcNAc(b1-2)Man(a1-3)[GlcNAc(b1-3)Gal(b1-4)GlcNAc(b1-3)Gal(b1-4)GlcNAc(b1-2)Man(a1-6)]Man(b1-4)GlcNAc(b1-4)GlcNAc
# Procedure, shortened: as §1
# [10] = target: GlcNAc(b1-3)Gal(b1-4)GlcNAc(b1-3)Gal(b1-4)GlcNAc(b1-3)Gal(b1-4)GlcNAc(b1-2)[GlcNAc(b1-3)Gal(b1-4)GlcNAc(b1-3)Gal(b1-4)GlcNAc(b1-3)Gal(b1-4)GlcNAc(b1-6)]Man(a1-6)[GlcNAc(b1-3)Gal(b1-4)GlcNAc(b1-3)Gal(b1-4)GlcNAc(b1-3)Gal(b1-4)GlcNAc(b1-2)Man(a1-3)]Man(b1-4)GlcNAc(b1-4)[Fuc(a1-6)]GlcNAc
# Procedure, shortened: as §1
# [11] = target: GlcNAc(b1-4)Gal(b1-4)GlcNAc
# Procedure, shortened: as §1
# Kdn(a2-3)Gal(b1-3)GalNAc = target: Kdn(a2-3)Gal(b1-3)GalNAc
# Procedure, shortened: as §1
# [12] = target: Kdn(a2-3)Gal(b1-4)[Fuc(a1-3)]GlcNAc
# Procedure, shortened: as §1
# [13] = target: Man(a1-2)Man(a1-2)Man(a1-3)Man
# Procedure, shortened: as §1
# MurNAc(b1-4)GlcNAc = target: MurNAc(b1-4)GlcNAc
# Procedure, shortened: as §1
# [14] = target: Neu5Ac(a2-3)Gal(b1-3)GlcNAc(b1-6)GalNAc
# Procedure, shortened: as §1
# [15] = target: Neu5Ac(a2-3)Gal(b1-3)]Neu5Ac(a2-3)Gal(b1-4)]GlcNAc
# Procedure, shortened: as §1
# [16] = target: Neu5Ac(a2-3)Gal(b1-4)GlcNAc
# Procedure, shortened: as §1
# [17] = target: Neu5Ac(a2-3)Gal(b1-4)GlcNAc(b1-2)Man(a1-3)[GlcNAc(b1-4)][Neu5Ac(a2-3)Gal(b1-4)GlcNAc(b1-2)Man(a1-6)]Man(b1-4)GlcNAc(b1-4)GlcNAc
# Procedure, shortened: as §1
# [18] = target: Neu5Ac(a2-3)Gal(b1-4)GlcNAc(b1-3)Gal
# Procedure, shortened: as §1
# [19] = target: Neu5Ac(a2-3)Gal(b1-4)GlcNAc(b1-3)Gal(b1-4)GlcNAc(b1-3)Gal(b1-4)GlcNAc(b1-2)Man(a1-3)[Neu5Ac(a2-3)Gal(b1-4)GlcNAc(b1-3)Gal(b1-4)GlcNAc(b1-3)Gal(b1-4)GlcNAc(b1-2)Man(a1-6)]GalNAc
# Procedure, shortened: as §1
# [20] = target: Neu5Ac(a2-3)Gal(b1-4)GlcNAc(b1-3)Gal(b1-4)GlcNAc(b1-3)[Neu5Ac(a2-3)Gal(b1-4)GlcNAc(b1-3)Gal(b1-4)GlcNAc(b1-6)]GalNAc
# Procedure, shortened: as §1
# [21] = target: Neu5Ac(a2-3)Gal(b1-4)[Fuc(a1-3)]GlcNAc(b1-2)Man
# Procedure, shortened: as §1
# [22] = target: Neu5Ac(a2-3)Gal(b1-4)[Fuc(a1-3)]GlcNAc(b1-3)Gal
# Procedure, shortened: as §1
# [23] = target: Neu5Ac(a2-3)Gal(b1-4)[Fuc(a1-3)]GlcNAc(b1-3)Gal(b1-4)[Fuc(a1-3)]GlcNAc(b1-3)Gal(b1-4)[Fuc(a1-3)]GlcNAc
# Procedure, shortened: as §1
# [24] = target: Neu5Ac(a2-3)Gal(b1-4)[Fuc(a1-3)]GlcNAc(b1-6)[Gal(b1-3)]GalNAc
# Procedure, shortened: as §1
# [25] = target: Neu5Ac(a2-3)[GalNAc(b1-4)]Gal(b1-4)GlcNAc
# Procedure, shortened: as §1
# Neu5Ac(a2-6)Gal(b1-4)Glc = target: Neu5Ac(a2-6)Gal(b1-4)Glc
# Procedure, shortened: as §1
# [26] = target: Neu5Ac(a2-8)Neu5Ac(a2-3)Gal(b1-4)Glc
# Procedure, shortened: as §1
# [27] = target: Neu5Ac(a2-8)Neu5Ac(a2-3)Gal(b1-4)GlcNAc
# Procedure, shortened: as §1
# [28] = target: Neu5Ac(a2-8)Neu5Ac(a2-8)Neu5Ac(a2-8)Neu5Ac(a2-3)[GalNAc(b1-4)]Gal(b1-4)Glc
# Procedure, shortened: as §1
binder,measurement,setting,value
B1,glycan array binding signal (z-score),[1],-0.342
same,glycan array binding signal (z-score),[2],-0.366
same,glycan array binding signal (z-score),[3],1.95
same,glycan array binding signal (z-score),GalNAc(b1-6)GalNAc,2.29
same,glycan array binding signal (z-score),GalNAc4S6S(b1-4)GlcNAc,1.51
same,glycan array binding signal (z-score),[4],0.488
same,glycan array binding signal (z-score),[5],0.047
same,glycan array binding signal (z-score),[6],-0.571
same,glycan array binding signal (z-score),[7],-1
same,glycan array binding signal (z-score),[8],2.02
same,glycan array binding signal (z-score),[9],-0.505
same,glycan array binding signal (z-score),[10],2.24
same,glycan array binding signal (z-score),[11],1.07
same,glycan array binding signal (z-score),Kdn(a2-3)Gal(b1-3)GalNAc,-1.24
same,glycan array binding signal (z-score),[12],-0.924
same,glycan array binding signal (z-score),[13],-0.346
same,glycan array binding signal (z-score),MurNAc(b1-4)GlcNAc,-1.87
same,glycan array binding signal (z-score),[14],0.214
same,glycan array binding signal (z-score),[15],0.442
same,glycan array binding signal (z-score),[16],0.13
same,glycan array binding signal (z-score),[17],0.483
same,glycan array binding signal (z-score),[18],0.691
same,glycan array binding signal (z-score),[19],1.61
same,glycan array binding signal (z-score),[20],-0.297
same,glycan array binding signal (z-score),[21],-0.217
same,glycan array binding signal (z-score),[22],0.412
same,glycan array binding signal (z-score),[23],-0.603
same,glycan array binding signal (z-score),[24],-0.493
same,glycan array binding signal (z-score),[25],-0.217
same,glycan array binding signal (z-score),Neu5Ac(a2-6)Gal(b1-4)Glc,-1.39
same,glycan array binding signal (z-score),[26],0.225
same,glycan array binding signal (z-score),[27],-0.772
same,glycan array binding signal (z-score),[28],-1.71
